In the library only some 8% were active in any assay of this set; here they are far more common.
SW480 rerep: induces DNA re-replication in SW480 colon adenocarcinoma cells; SW480 DNA re-replication, Hoechst DNA content imaging, 48 h; Potency, µM (highest dose often 46.1 µM), without a hit: at the top dose re-replication activation, most hits filed as activators; actives 1.8% (n = 340,000); further: % of control where 0% means no effect; nearly all actives have a fitted effect of over 55% in size
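First, 250 cells per well were seeded. Next, compound or vehicle (23 nL) was pinned in, plates sat 48 hr at 37 C. Finally Hoechst was added for 40 min before fluorescence scanning.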
KB-V1 cytotox: kills drug-selected multidrug resistant KB-V1 cells | Potency, µM (doses to about 46.1 µM), actives largely listed as cytotoxic | KB-V1 MDR cells viability, CellTiter-Glo, 72 h | AID 1347076 | actives 3.4% (n = 400,000); further: on the % scale 0 is the no-effect control and ±100 the full control effect; nearly all actives have a fitted effect of over 60% in size
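Cytotoxicity toward P-gp-expressing KB-V1 cells was determined as loss of CellTiter-Glo luminescence after 72 h at 37 degrees C. Compounds were tested in quantitative HTS format across a concentration range, with curves fitted to normalized data.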
KB-3-1 tox: kills parental KB-3-1 adenocarcinoma cells; Potency, µM (series often up to 46.1 µM), most hits filed as cytotoxic; KB-3-1 viability, CellTiter-Glo ATP luminescence, 72 h; actives 1.4% (n = 400,000); further: on the % scale 0 is the no-effect control and ±100 the full control effect; nearly all actives have a fitted effect of over 60% in size
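Cells are dispensed, compounds pinned in, plates held at 37 °C for 72 h, then CellTiter-Glo is added and luminescence read after 10 minutes. Cell line: parental KB-3-1 in phenol-red-free DMEM, 10% FBS.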
HT1080 IDH1KD tx: HT-1080 IDH1 knockdown cell toxicity (counter line). HT-1080 IDH1 knockdown viability, ATP luminescence, 48 h. actives 2% (n = 360,000). Potency, µM (doses to about 46.1 µM), for inactives: at the highest dose activity, negative = toxicity, most hits filed as cytotoxic;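 further: 0% = DMSO wells and -100% = cell-free medium wells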
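In this qHTS, HT-1080 cells depleted of IDH1 are exposed for 48 h at 37 °C to compound titrations. Toxicity is scored from CellTiter-Glo luminescence, with DMSO as full viability and medium alone as none.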
MCF10A rereplic: DNA re-replication induction in MCF 10a cells. MCF 10A DNA re-replication, Hoechst nuclear intensity, 48 h. actives 2.9% (n = 350,000). Potency, µM (top dose mostly 46.1 µM), inactives show at the top dose activity, positive = re-replication, actives largely listed as activators; further: % of control where 0% means no effect; nearly all actives have a fitted effect of over 50% in size
HT1080-NT tox: kills 2HG-producing HT-1080-NT fibrosarcoma cells; HT-1080-NT fibrosarcoma viability, CellTiter-Glo ATP luminescence, 48 h; Potency, µM (highest dose often 46.1 µM), inactives show at the top dose activity, negative = less viability, usual class: cytotoxic; actives 1.6% (n = 360,000); AID 686970;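 further: NT is the 2HG producing partner of a matched IDH1 knockdown line; 0% = DMSO-treated cells and -100% = media-only wells without cells; nearly all actives have a fitted effect of over 55% in size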
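HT-1080-NT fibrosarcoma cells (2HG-overproducing), 750 cells/well in RPMI with 5% FBS, dosed after 2 h and incubated 48 h at 37C. CellTiter-Glo luminescence normalized to DMSO and no-cell wells; concentration-response curves fitted and classed.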
* = called active by the depositor; i = inactive; ? = inconclusive; . = not tested or not shown; [ ] = dose if it differs, or a comment. The call rests on the fitted dose curve; in most records, active means well fitted curve in the direction sought with a large enough effect; inconclusive means small, poorly fitted or top-dose-only effect, or another doubt; inactive means no such curve, though single readings can be large; an effect the other way counts as inactive or inconclusive. Potency means the concentration at half of the fitted maximal effect.

SMILES	SW480 rerep	KB-V1 cytotox	KB-3-1 tox	HT1080 IDH1KD tx	MCF10A rereplic	HT1080-NT tox
CCOc1ccc2[nH]c(=O)c(C(c3nnnn3C3CCCCC3)N3CCN(C)CC3)cc2c1 (stereo not drawn)	-5%	i	i	-11%	2%	-7%
Cc1cccc(N2CCN(C(=O)c3cccc(N4CCCC4=O)c3)C(C)C2)c1 (stereo not drawn)	?	?	2.6µM*	2.6µM*	1.5µM*	?
CC(C)OCCCn1c(=O)c2ccccc2n2c(-c3ccccc3)nnc12	.	?	i	.	.	.
COc1ccc(NC(=O)CSC2=Nc3ccccc3C3=NC(CC(=O)NCc4ccc(F)cc4)C(=O)N23)cc1 (stereo not drawn)	.	i	i	.	.	.
Cc1cc(Cl)c(OCCn2ccnc2)c(Br)c1	-25%	?	i	-29%	4.6µM*	-24%
COc1ccc(NC(=O)CC2C(=O)N(CCc3ccccc3)C(=S)N2Cc2cccnc2)cc1 (stereo not drawn)	?	15µM*	i	?	?	-28%
Cc1cnc(CN2CCc3c([nH]c4ccccc34)C2CC(C)C)[nH]1 (stereo not drawn)	6.5µM*	i	i	-9%	?	-21%
OCCNc1nc(NCCC2=CCCCC2)nc(N2CCOCC2)n1	-1%	i	i	-13%	-3%	-1%
Cc1ccc2nc(Cl)c3cc(C(=O)NCCCN4CCCC4)sc3c2c1	?	i	?	?	?	18µM*
Cc1ccc(-c2nc3ccccc3o2)cc1NC(=S)NC(=O)c1cc2ccccc2o1	?	i	8.2µM*	?	8%	?
CCc1ccc(NC(=S)NC2CC3CCCC(C2)N3Cc2ccccc2)cc1 (stereo not drawn)	-82%	i	i	-5%	?	-8%
O=C(Nc1ccc2c(c1)OCCO2)c1ccc(Cl)c(Cl)c1	-1%	i	i	-17%	10%	-15%
Cc1nnc(C)c2c(C)n(-c3ccccc3N)c(C)c12	21µM*	i	i	0%	1%	-17%
Cc1ccccc1CS(=O)(=O)c1nnc([C@H](CC(C)C)NC(=O)OC(C)(C)C)o1	?	i	?	4µM*	25%	11µM*
CCCCNC(=O)c1nn(-c2ccc(C)cc2)c(=O)c2c1c1ccccc1n2C	.	i	i	.	.	.
CC[C@]12CCCN3CCc4c(n(c5ccccc45)C(=O)C1)[C@@H]32	13µM*	4.1µM*	?	14%	?	?
CCCCNC(=O)CN1CCN(c2ccc(NC(=O)c3ccc(OC)cc3)cc2C(=O)O)CC1	.	i	i	.	.	.
COC(=O)c1c(NC(=O)c2nn(C)cc2Cl)sc2c1CCCC2	-2%	5.8µM*	i	7%	6%	8%
Fc1ccc2c(c1)-c1nc(-c3ccccc3)cc(-c3ccccc3)c1CO2	.	?	i	.	.	.
Cc1ccc(C(=O)c2cc([N+](=O)[O-])ccc2N2CCOCC2)c(C)c1	0.13µM*	0.58µM*	1µM*	?	0.92µM*	?
CN(CC(=O)Nc1cccc(S(=O)(=O)N2CCCC2)c1)CC(=O)Nc1ccc(Cl)c(C(F)(F)F)c1	?	i	?	18µM*	?	9.2µM*
CCC1CCCCN1CCCNC(=O)c1cc2c(Cl)nc3ccc(C)cc3c2s1 (stereo not drawn)	.	i	i	.	.	.
Cc1ccccc1CN1C(=O)C(O)(c2c[nH]c3ccccc23)c2cc(Cl)ccc21 (stereo not drawn)	.	i	i	.	.	.
O=C(CSc1nnc(-c2ccncc2)o1)Nc1cccc(F)c1	-22%	i	i	8%	-6%	9%
O=C(NC1CC1)c1ccc(S(=O)(=O)NC2CCCCCC2)cc1	-3%	16µM*	i	-28%	29%	-3%
SMILES	SW480 rerep	KB-V1 cytotox	KB-3-1 tox	HT1080 IDH1KD tx	MCF10A rereplic	HT1080-NT tox
COc1ccccc1NS(=O)(=O)c1ccc(C(=O)NCCCN2CCOCC2)cc1	8.2µM*	i	i	-1%	-7%	-1%
COc1ccc(C(=O)Nc2c(O)ccc3ccccc23)cc1OC	-19%	i	i	?	0%	-16%
CCOc1ccccc1C(=O)N1CC(=O)Nc2ccc(Cl)cc2C1c1ccccc1 (stereo not drawn)	.	i	i	.	.	.
COc1ccc(-c2cc(-c3ccc(O)cc3)nc(N)c2C#N)cc1	22%	i	i	0%	?	-11%
CCc1nnc(NS(=O)(=O)c2ccc(NC(=S)NC(=O)c3ccc(OC)c(OC)c3)cc2)s1	18µM*	i	i	5%	?	3%
CCCNC(=O)c1c(N)n(-c2cccc(OC)c2)c2nc3ccccc3nc12	?	?	i	-14%	7.3µM*	-13%
COc1ccc(CC(=O)N(Cc2ccccc2)c2cccc(C)c2)cc1OC	-6%	?	i	-8%	5%	3%
O=C(Nc1cccc(-c2cccc(Cl)c2)c1)C1CCN(Cc2ccon2)CC1	?	i	?	?	9%	?
Cc1ccccc1C(=O)Nc1cccc(NC(=O)Cn2cnc3c(=O)n(C)c(=O)n(C)c32)c1	16%	i	i	11µM*	0%	?
Cc1ccccc1-c1ccc(CN2C(C(C)C)C(=O)N(Cc3cn(CCC4OCCO4)nn3)CCS2(=O)=O)cc1 (stereo not drawn)	.	?	i	?	.	?
CSc1nc(SCC(=O)NC(c2ccccc2)c2ccccc2)c2c3c(sc2n1)CN(C)CC3	5.8µM*	?	?	?	5.2µM*	-28%
COc1cc([N+](=O)[O-])cc(/C=N/N(CCC#N)C(C)=O)c1O	5.8µM*	i	i	?	?	?
CC(=O)c1ccc(NS(=O)(=O)c2ccc3[nH]c(=O)[nH]c3c2)cc1	.	i	i	.	.	.
O=C1C=C(c2ccc3cc[nH]c3c2)C[C@@H](c2ccc3c(c2)OCO3)C1	?	i	i	-80%	21µM*	18µM*
COc1cc([N+](=O)[O-])cc(/C=N/NC(=O)Cn2nccc2C)c1O	16µM*	?	?	?	18µM*	?
COc1cc(C2=NOC(C(=O)NC3CCCCC3)C2)cc(OC)c1OC (stereo not drawn)	0%	9.2µM*	i	-6%	1%	-4%
CC(=O)Nc1sc(C)c(C)c1C(=O)OCC(=O)Nc1cccc(C)c1	?	i	?	12%	8.2µM*	7%
Cc1ccc(Nc2nc(NCc3ccco3)c3ccccc3n2)cc1	?	?	?	23µM*	?	?
O=C(CCS(=O)(=O)Cc1ccccc1)N1CCN(Cc2ccccc2)CC1	-6%	?	i	?	10µM*	19%
Cc1ccc(-c2nc(CS(=O)CC(=O)N3CCN(c4ccc(Cl)cc4)CC3)c(C)o2)cc1 (stereo not drawn)	.	i	?	.	.	.
CC(=O)c1cc(-c2ccc(F)cc2)n(CCC(=O)Nc2nc3c(C)cccc3s2)c1C	.	i	i	.	.	.

Source: PubChem BioAssay (National Center for Advancing Translational Sciences (NCATS))
